# In PubChem BioAssay:
# Unmarked numbers belong to inactive results. The rule behind the calls is not given here.
# Molecular target: Pantothenate synthetase (Mycobacterium tuberculosis (strain ATCC 25618 / H37Rv)) (UniProt P9WIL5)
# Experiment: Coupled enzyme confirmation of inhibitors against recombinant Mtb PanC (AID 375);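 note: 0% = full reaction with vehicle and 100% = no enzyme background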
# Conditions: coupled enzyme assay; at 10 µM, hits give high values
# Sequence of Pantothenate synthetase (Mycobacterium tuberculosis (strain ATCC 25618 / H37Rv)) (P9WIL5 whole entry, looked up): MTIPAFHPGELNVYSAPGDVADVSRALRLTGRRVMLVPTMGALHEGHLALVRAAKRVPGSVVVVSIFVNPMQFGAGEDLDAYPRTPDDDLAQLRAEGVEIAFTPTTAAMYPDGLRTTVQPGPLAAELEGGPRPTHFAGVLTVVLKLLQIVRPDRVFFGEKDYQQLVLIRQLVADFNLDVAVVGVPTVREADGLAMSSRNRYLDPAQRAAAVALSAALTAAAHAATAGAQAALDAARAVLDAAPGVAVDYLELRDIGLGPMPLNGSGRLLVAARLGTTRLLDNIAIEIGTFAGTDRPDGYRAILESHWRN
row,SMILES,inhibition [%]
1,CCN1CCN(C(=O)c2cc3c(=O)n(C)c4ccccc4c3n2C)CC1,0
2,O=C(CN1CCC(NC(=O)c2ccc(F)cc2)CC1)NCc1ccccc1F,5
3,CCN1CCN(c2ncnc3c2cnn3-c2ccc(C)cc2C)CC1,9
4,CC1NC(=O)NC1CCCCCC(=O)NCCc1ccccc1 (stereo not given),2
5,O=C(Nc1cnn(Cc2ccc(F)cc2)c1)c1cnccn1,2
6,COc1ccc(OC)c(NC(=O)Cc2coc3ccc(C)cc23)c1,6
7,Cc1cc(C)nc(SCc2nnc(SCc3ccccc3Cl)o2)n1,0
8,O=C(NCCSc1c[nH]c2ccccc12)c1ccco1,0
9,CSc1n[nH]c(NCc2ccccc2)n1,6
10,COC(=O)Cc1[nH]nc2c1C(C1C=CCCC1)C(C#N)=C(N)O2 (stereo not given),3
11,O=C(NC12CC3CC(CC(C3)C1)C2)N1CCN(C(=O)C2CCCO2)CC1 (stereo not given),7
12,Cc1cccc(NC(=O)CCn2ccnc2C)c1,0
13,COc1ccc(CCNc2oc(-c3ccco3)nc2C#N)cc1,2
14,Cc1nnc(SCC(=O)NCc2ccc3c(c2)OCO3)s1,5
15,CCOc1nc(-c2ccccc2)ccc1-c1noc(-c2ccc(OC)c(OC)c2)n1,4
16,O=C(NCCC1=CCCCC1)c1cc2c(s1)CS(=O)(=O)C2,1
17,COCCNC(=O)CCCCCN1C(=O)CCC1=O,7
18,CC(C)[C@H](NC(=O)[C@@H]1CSCN1C(=O)OC(C)(C)C)C(=O)NCC1CCC(C(=O)O)CC1 (stereo not given in full),7
19,COc1ccc(C(=O)CN2C(=O)NC3(CCCc4ccccc43)C2=O)cc1OC (stereo not given),0
20,Clc1ccc(SCCn2ccnc2)cc1,0

row,SMILES,inhibition [%]
1,CCOC(=O)CSc1nnc(Cn2c(=O)sc3ccccc32)n1C,0
2,O=C(O)CN1C(=O)C2(OCCCO2)c2ccccc21,0
3,CC1=C/C(=C/N(C)c2ccccc2)C(=O)S1,1
4,Cc1c(OCC(F)(F)F)ccnc1CS(=O)c1nc2ccccc2[nH]1 (stereo not given),6
5,Cc1cc(C)n2cc(CSCc3ccco3)nc2n1,2
6,COc1ccc(C(=O)Nc2ccc(S(=O)(=O)Nc3nccnc3OC)cc2)cc1OC,0
7,CC1CN(C(=O)CSc2nnc(-c3ccncc3)n2-c2ccccc2)CC(C)O1 (stereo not given),1
8,Cn1cnnc1SCC(=O)NCc1cccc(C(F)(F)F)c1,0
9,Cc1ccc(S(=O)(=O)NCC(=O)N(CC(=O)NCc2ccccc2)CC2CCCO2)cc1 (stereo not given),2
10,Cc1cc(NC(=O)CCCN2C(=O)c3cccnc3C2=O)no1,0
11,CCN(CC)C(=O)CSc1nnc([C@@H](N)Cc2ccccc2)o1,0
12,Cc1cc(C(=O)O)ccc1-n1c(C)ccc1C,6
13,COC(=O)c1cc(-c2c(C)nn(-c3ccccc3)c2C)n[nH]1,0
14,CCCS(=O)(=O)N1CCC(C(=O)N2CCCC2)CC1,7
15,O=C(CCN1C(=O)C2C3C=CC(C3)C2C1=O)NCCc1ccccc1Cl (stereo not given),0
16,CSc1nc(NC(C)(C)C)nc(Oc2ccc(=O)[nH]n2)n1,0
17,CCOc1ccc2[nH]c(=O)c(C(c3nnnn3Cc3ccco3)N3CCC(C)CC3)cc2c1 (stereo not given),0
18,CCOc1ccc(NS(=O)(=O)c2cc(Cl)ccc2OC)cc1,4
19,O=C(O)CCCC(=O)NCCc1ccncc1,0
20,Cc1nn(Cc2ccc(C(=O)NC3CCCCC3)o2)c(C)c1Br,2
